Screens from PubChem.
Rows were chosen to be rich in hits. Some 3.1% of all compounds tested hit in one or more screens of this group.
p53null 32C kill: p53 null cell cytotoxicity, permissive temperature; H1299-neo p53 null cells, ATP luminescence, 24 h, 32C; Potency, µM (doses to about 46.1 µM), for the others: at the top dose activity change, negative = cytotoxicity, most hits filed as cytotoxic; 55,000 tested, 0.62% active; AID 903;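 further: potency means the concentration at half of the fitted maximal effect; 0% = DMSO only and -100% = full killing by 100 µM tamoxifen; nearly all actives have a fitted effect of over 55% in size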
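Overnight 37C seeding (600 cells/well) of H1299-neo preceded a 24 hr, 32C exposure to compounds up to 46 uM. ATP levels, read by luminescence after 20 min at RT, indicated surviving cells.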
PMP22 txn: modulates PMP22 transcription in S16 Schwann cells | S16 Pmp22-F2sN Schwann cells, FLuc/NLuc coincidence luminescence, 24 h | AID 1508649 | Potency, µM (series often up to 57.5 µM), inactives show top-dose activity change, negative = inhibition, usual class: inhibitors | 43,000 tested, 2% active; active means clear falling dose curves in both reporters; inconclusive means both reporters move, but less clearly or upward; inactive means either reporter flat; the % is the NLuc reporter signal; further: potency means the concentration at half of the fitted maximal effect; on the % scale 0 is the no-effect control and ±100 the full control effect
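Luminescent read-out of sequential FLuc and NLuc signals from a reporter embedded in the Pmp22 3' UTR of S16 Schwann cells, taken after 24 h compound exposure at 37C; compounds reducing both signals score as inhibitors of expression.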
pS6 MEF inh: inhibitors of mTORC1 signaling in Tsc2-/- p53-/- MEF cells | Tsc2-/- p53-/- MEF, phospho-rpS6 immunofluorescence/PI, 24 h | Potency, µM (series often up to 38.3 µM), without a hit: top-dose activity change, negative = inhibition, usual class: inhibitors | 44,000 tested, 0.78% active | AID 493208;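 further: potency means the concentration at half of the fitted maximal effect; plate controls were DMSO for no effect and rapamycin for full effect; nearly all actives have a fitted effect of over 50% in size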
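Read-out: phospho-S6 Alexa-488 intensity over PI intensity per well, scored as % active cells using thresholds from rapamycin (7.5 nM) and DMSO controls. Tsc2-/-, p53-/- MEFs exposed to compound for 24 h; PI cell count recorded as viability.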
S16 viability: toxic to S16 Pmp22-F2sN Schwann cells. S16 Pmp22-F2sN Schwann cells viability, CellTiter-Glo, 24 h. 43,000 tested, 0.48% active. AID 1508642. Potency, µM (doses to about 57.5 µM), for inactives: top-dose activity change, negative = cytotoxicity, most hits filed as cytotoxic; further: potency means the concentration at half of the fitted maximal effect; on the % scale 0 is the no-effect control and ±100 the full control effect; nearly all actives have a fitted effect of over 65% in size
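S16 Pmp22-F2sN Schwann cells (500-1,000/well) in phenol-red-free DMEM with 10% FBS received 23 nL compound by pin tool for 24 h at 37 °C. Viability was then read as CellTiter-Glo luminescence after 15 min at room temperature.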
p53null 39C tox: p53 null cell cytotoxicity, nonpermissive temperature | 55,000 tested, 0.97% active | H1299 p53-null (neo) cells, 39C, ATPlite viability, 24 h | Potency, µM (top dose mostly 46.1 µM), without a hit: top-dose activity, negative = cell killing, actives largely listed as cytotoxic;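 further: potency means the concentration at half of the fitted maximal effect; 0% = DMSO only and -100% = full killing by 100 µM tamoxifen; nearly all actives have a fitted effect of over 50% in size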
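Concentration-response (up to 46 uM) was run for 24 h at the nonpermissive 39C on H1299-p53A138V or H1299-neo cells. ATP content was measured with ATPlite luminescence. AC50 values were Hill-modeled after normalizing between DMSO and 100 uM tamoxifen killing.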
SKOV3 invasion: inhibitors of ovarian cancer cell adhesion and invasion in omental model. Potency, µM (series often up to 45.8 µM), inactives show top-dose activity change, negative = inhibition, usual class: inhibitors. SKOV3ip1-GFP adhesion/invasion on 3D omental model, fluorescence. 46,000 tested, 0.1% active. AID 1963576;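 further: potency means the concentration at half of the fitted maximal effect; plate controls were DMSO wells for no effect and tomatine positive control wells for full effect; nearly all actives have a fitted effect of over 65% in size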
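qHTS, 4-pt dose (0.36-46 umol/L); SKOV3ip1-GFP, 1,200 cells/well, no FBS; primary omental fibroblast/mesothelial co-culture 48 h pre-grown; 2 h RT + 16 h 37 C; PBS wash, 4% PFA; GFP count 488/509 nm.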
NLuc sat counter: inhibits NanoLuc at saturating substrate, PMP22 counter-screen | shares compounds with PMP22 txn | 690 tested, 4% active | Potency, µM (titrated, usually from 57.5 µM), inactives show at the highest dose activity change, negative = inhibition, usual class: inhibitors | Secreted NLuc enzyme (filtered S16 cell medium), Nano-Glo luminescence; further: potency means the concentration at half of the fitted maximal effect; on the % scale 0 is the no-effect control and ±100 the full control effect
NLuc Km counter: NanoLuc inhibition at Km substrate, PMP22 artifact check. shares compounds with PMP22 txn. secreted NLuc enzyme, coelenterazine luminescence, Km conditions. Potency, µM (series often up to 57.5 µM), without a hit: top-dose activity change, negative = inhibition, hits mostly inhibitors. 690 tested, 5% active. AID 1508639; further: potency means the concentration at half of the fitted maximal effect; on the % scale 0 is the no-effect control and ±100 the full control effect
FLuc counter: counter-screen for PMP22 expression modulators: firefly luciferase inhibition; shares compounds with PMP22 txn; purified P. pyralis FLuc, luminescence, 10 min; Potency, µM (highest dose often 57.5 µM), for inactives: top-dose activity, negative = inhibition, usual class: inhibitors; 690 tested, under 10 active; AID 1508640; further: % of control where 0% means no effect
Target sequence (P08659 whole entry, looked up): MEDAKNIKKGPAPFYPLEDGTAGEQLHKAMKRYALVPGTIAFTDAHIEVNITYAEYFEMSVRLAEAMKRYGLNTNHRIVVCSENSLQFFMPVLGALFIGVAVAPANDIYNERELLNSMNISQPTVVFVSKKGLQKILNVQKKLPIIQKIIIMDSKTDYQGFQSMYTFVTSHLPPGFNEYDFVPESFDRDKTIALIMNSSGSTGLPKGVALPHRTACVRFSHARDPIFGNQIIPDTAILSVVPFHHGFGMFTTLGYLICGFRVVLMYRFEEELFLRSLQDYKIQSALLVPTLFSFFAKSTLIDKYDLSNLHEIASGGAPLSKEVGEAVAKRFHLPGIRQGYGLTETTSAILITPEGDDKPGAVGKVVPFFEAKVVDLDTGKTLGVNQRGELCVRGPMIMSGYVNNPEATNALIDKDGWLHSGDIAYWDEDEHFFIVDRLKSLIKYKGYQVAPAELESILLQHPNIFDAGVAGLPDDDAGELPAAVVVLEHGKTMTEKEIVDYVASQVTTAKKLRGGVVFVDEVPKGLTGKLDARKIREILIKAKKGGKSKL
S16 viab conf: S16 Schwann cell cytotoxicity, confirmatory. shares compounds with PMP22 txn. S16 Schwann cells viability, CellTiter-Glo ATP luminescence, 24 h. Potency, µM (doses to about 57.5 µM), for inactives: at the top dose activity change, negative = viability loss, actives largely listed as cytotoxic. 690 tested, 7% active. AID 1508641; further: potency means the concentration at half of the fitted maximal effect; on the % scale 0 is the no-effect control and ±100 the full control effect
PMP22 txn cnf: confirmation of modulators of PMP22 gene transcription in S16 cells; AID 1508646; S16 Schwann cells Pmp22-F2sN, dual luciferase, 24 h; shares compounds with PMP22 txn; Potency, µM (highest dose often 57.5 µM), for inactives: at the top dose activity change, negative = inhibition, usual class: inhibitors; 690 tested, 22% active; active means clear falling dose curves in both reporters; inconclusive means both reporters move, but less clearly or upward; inactive means either reporter flat; the % is the FLuc reporter signal; further: potency means the concentration at half of the fitted maximal effect
Active calls of the source: *; i = inactive; ? = inconclusive; / = no result shown; [ ] = dose if it differs, or a comment. Unless noted, the call rests on the fitted dose curve; in most records, active means well fitted curve in the direction sought with a large enough effect; inconclusive means small, poorly fitted or top-dose-only effect, or another doubt; inactive means no such curve, though single readings can be large; an effect the other way counts as inactive or inconclusive.

SMILES	p53null 32C kill	PMP22 txn	pS6 MEF inh	S16 viability	p53null 39C tox	SKOV3 invasion	NLuc sat counter	NLuc Km counter	FLuc counter	S16 viab conf	PMP22 txn cnf
CCOc1cc(C2c3c(oc4ccccc4c3=O)C(=O)N2Cc2ccccc2Cl)ccc1O (stereo not given)	-1%	?	-6%	2%	-3%	-8%	/	/	/	/	/
COc1ccc(NC(=O)c2ccc3c(=O)n4nc(Nc5ccccc5C)sc4nc3c2)cc1Cl	-12%	11µM*	1%	-5%	?	-7%	-10%	?	-2%	24µM*	15µM*
COc1ccccc1CNc1ccc(-c2nc(-c3cccc(C)c3)no2)cc1[N+](=O)[O-]	-9%	-8%	-14%	-14%	0%	-8%	/	/	/	/	/
CC(c1ccccc1)n1cc2c(c1-c1ccccc1Br)c(=O)n(C)c(=O)n2C (stereo not given)	15%	-7%	-12%	-9%	10%	-14%	/	/	/	/	/
COc1ccc(NC(=O)CSc2oc(-c3cccs3)nc2S(=O)(=O)c2ccc(C)cc2)c(OC)c1	7%	60%	3%	7%	-5%	1%	/	/	/	/	/
COc1cc(OC)cc(C(=O)Nc2ccc3nc4c(c(Nc5ccc(OC)c(OC)c5)c3c2)CCCC4)c1	?	?	0%	?	?	?	/	/	/	/	/
Cn1ncc2c(Nc3cc(C(F)(F)F)ccc3Cl)ncnc21	-2%	?	11%	-3%	9%	-9%	/	/	/	/	/
Cc1ccc(Cn2c(C)c3cnn(CC(=O)N4CCN(c5cc(C)ccc5C)CC4)c(=O)c3c2C)cc1	55%	12µM*	-5%	-16%	9%	i	-6%	15%	8%	-13%	-15%
S=C(NCc1ccc2c(c1)OCO2)N1CCN(c2ncnc3c2oc2ccccc23)CC1	/	/	/	/	/	-9%[92.2 µM]	/	/	/	/	/
Cn1c(=O)c2c(-c3ccccc3Br)n(C(C)(C)C)cc2n(C)c1=O	5%	16µM*	-7%	1%	-9%	7%	?	-16%	3%	?	-22%
c1cc(OCCN2CCCCC2)cc(-c2n[nH]c3ccc(-c4ncn[nH]4)cc23)c1	/	/	/	/	/	30%	/	/	/	/	/
CC[C@@H](C)[C@H](NC(=O)[C@H](CC1CCCCC1)NC(=O)c1ccno1)C(=O)N1CCC2(CCc3ccccc32)CC1	/	/	/	/	/	-32%	/	/	/	/	/
CCc1ccccc1NC(=O)Cn1c(=O)c2cccn2c2ccc(F)cc21	5%	-4%	-8%	6%	-5%	i	/	/	/	/	/
